A short description of test [1]: NCI Yeast Anticancer Drug Screen. Data for the rad50 strain (AID 155).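 Also: 0% = growth of vehicle-only cultures of the same strain.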 Conditions: S. cerevisiae rad50 strain growth inhibition, stronger effect = higher value. The procedure, abridged: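 A DNA repair-deficient yeast mutant serves as the test organism; compound-induced growth inhibition is calculated against vehicle-treated cells.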
A short description of test [2]: NCI Yeast Anticancer Drug Screen. Data for the mec2-1 strain (AID 157). The note with it: S. cerevisiae mec2-1 strain, stronger effect = higher value. The procedure, abridged:
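Readout is yeast growth inhibition, normalised to vehicle-treated controls, in the mec2-1 strain exposed to compound.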

The nature of test [3]: NCI Yeast Anticancer Drug Screen. Data for the sgs1 mgt1 strain (AID 161).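 Also: 0% = growth of cultures given vehicle only.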 Conditions: S. cerevisiae sgs1 mgt1 strain, stronger effect = higher value. The procedure, abridged: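 Yeast cells carrying a defined DNA-repair defect were exposed to test compounds. Growth inhibition was measured relative to vehicle-treated controls.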
The nature of test [4]: NCI Yeast Anticancer Drug Screen. Data for the cln2 rad14 strain (AID 165).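 Also: 0% = growth equal to vehicle treated cultures.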 The note with it: S. cerevisiae cln2 rad14 strain, stronger effect = higher value. An outline of the steps: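 Relative to vehicle controls, growth inhibition of compound-treated cln2 rad14 yeast was recorded.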
Test [5] is described as follows: NCI Yeast Anticancer Drug Screen. Data for the bub3 strain (AID 167). Conditions: S. cerevisiae bub3 mutant strain, stronger effect = higher value. The procedure, abridged:
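Inhibition values come from growth of compound-treated mutant yeast normalised to vehicle-treated controls.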

Test [6] in a line: NCI Yeast Anticancer Drug Screen. Data for the mlh1 rad18 strain (AID 175). Conditions: S. cerevisiae mlh1 rad18 strain growth inhibition, stronger effect = higher value. The procedure, abridged: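 Test agents were incubated with a yeast strain of defined genotype (DNA damage repair defect). Inhibition of growth was derived by comparison with vehicle-exposed cultures.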
[7] abbreviates: at 5.0 µM (retest, dose inferred, filed as 0.5).
The mark [8] stands for this setting: at 50.0 µM (retest, dose inferred, filed as 5.0).

Compounds without any hit were thinned out: in the full panel of roughly 79,000, 15% have a hit. A number with no mark means an inactive call. Activity calls are given as the source filed them. Rule as the data show it: active = growth inhibition above about 70%; inactive = the rest.

Regarding `O=[N+]([O-])c1ccc(N(CCO)CCO)c2c1no[n+]2[O-]`, the growth inhibition in test [1] (setting [7]) is 39%; in test [1] (setting [8]), 92% (active); in test [1] (at 50.0 µM), 81.4% (active); in test [2] (setting [7]), 25%; in test [2] (setting [8]), 70% (active); in test [2] (at 50.0 µM), 54.4%. The growth inhibition is 35% in test [3] (setting [7]); 83% (active) in test [3] (setting [8]); 69.2% in test [3] (at 50.0 µM); 8% in test [4] (setting [7]); 44% in test [4] (setting [8]); 44.3% in test [4] (at 50.0 µM). The growth inhibition was 4% in test [5] (setting [7]); 40% in test [5] (setting [8]); 61.5% in test [5] (at 50.0 µM); 42% in test [6] (setting [7]); 90% (active) in test [6] (setting [8]); 78.8% (active) in test [6] (at 50.0 µM).

`CC(=O)O[C@@H]1[C@@H](O)[C@H]2O[C@@H]3C=C(C)C(=O)[C@@H](O)[C@]3(CO)[C@]1(C)[C@]21CO1`: the growth inhibition was 14% in test [1] (setting [7]); 85% (active) in test [1] (setting [8]); 48.7% in test [1] (at 50.0 µM); 22% in test [2] (setting [7]); 93% (active) in test [2] (setting [8]); 20.1% in test [2] (at 50.0 µM). In addition, the growth inhibition is 13% in test [3] (setting [7]); 90% (active) in test [3] (setting [8]); 62.4% in test [3] (at 50.0 µM); 33% in test [4] (setting [7]); 92% (active) in test [4] (setting [8]); 23.5% in test [4] (at 50.0 µM). Moreover, the growth inhibition in test [5] (setting [7]) was 8%; in test [5] (setting [8]), 90% (active); in test [5] (at 50.0 µM), 85% (active); in test [6] (setting [7]) it was 18%; in test [6] (setting [8]), 95% (active); in test [6] (at 50.0 µM), 83.3% (active).

For `CC[CH](C)[Sn](=[O])[c]1ccccc1` (stereo unspecified), the growth inhibition in test [1] (setting [7]) is 15%; in test [1] (setting [8]), 95% (active); in test [1] (at 50.0 µM), 81.1% (active); in test [2] (setting [7]), 28%; in test [2] (setting [8]) it was 93% (active); in test [2] (at 50.0 µM), 80.7% (active). Also, the growth inhibition in test [3] (setting [7]) is 16%; in test [3] (setting [8]) it was 93% (active); in test [3] (at 50.0 µM), 21.9%; in test [4] (setting [7]), 15%; in test [4] (setting [8]), 90% (active); in test [4] (at 50.0 µM), 28.1%. Also, the growth inhibition in test [5] (setting [7]) was 10%; in test [5] (setting [8]), 96% (active); in test [5] (at 50.0 µM), 20.9%; in test [6] (setting [7]), 11%; in test [6] (setting [8]) it was 95% (active); in test [6] (at 50.0 µM) it was 75.8% (active).

Turning to `[Au+].[Au+].[Au+].[c-]1nccn1Cc1ccccc1.[c-]1nccn1Cc1ccccc1.[c-]1nccn1Cc1ccccc1`, the growth inhibition in test [1] (setting [7]) is 13%; in test [1] (setting [8]), 97% (active); in test [1] (at 50.0 µM) it was 76.6% (active); in test [2] (setting [7]) it was 11%; in test [2] (setting [8]) it was 98% (active); in test [2] (at 50.0 µM) it was 88.2% (active). Moreover, the growth inhibition was 29% in test [3] (setting [7]); 97% (active) in test [3] (setting [8]); 88.9% (active) in test [3] (at 50.0 µM); 12% in test [4] (setting [7]); 97% (active) in test [4] (setting [8]); 88.8% (active) in test [4] (at 50.0 µM). The growth inhibition is 18% in test [5] (setting [7]); 98% (active) in test [5] (setting [8]); 84.3% (active) in test [5] (at 50.0 µM); 57% in test [6] (setting [7]); 96% (active) in test [6] (setting [8]); 90.9% (active) in test [6] (at 50.0 µM).

As to `O=[N+]([O-])/C=C\C(Cl)(Cl)Cl`, the growth inhibition in test [1] (setting [7]) was 74% (active); in test [1] (setting [8]), 99% (active); in test [1] (at 50.0 µM), 91.7% (active); in test [2] (setting [7]), 72% (active); in test [2] (setting [8]) it was 99% (active); in test [2] (at 50.0 µM), 92.7% (active). The growth inhibition in test [3] (setting [7]) is 73% (active); in test [3] (setting [8]), 99% (active); in test [3] (at 50.0 µM), 92.2% (active); in test [4] (setting [7]), 82% (active); in test [4] (setting [8]) it was 99% (active); in test [4] (at 50.0 µM), 91.5% (active). Besides, the growth inhibition in test [5] (setting [7]) was 92% (active); in test [5] (setting [8]), 99% (active); in test [5] (at 50.0 µM), 90.5% (active); in test [6] (setting [7]), 74% (active); in test [6] (setting [8]) it was 99% (active); in test [6] (at 50.0 µM), 91.3% (active).

As to `O=C(c1ccc2ccccc2c1)N1CC1`, the growth inhibition in test [1] (setting [7]) was -27%; in test [1] (setting [8]), 23%; in test [1] (at 50.0 µM), 71.8% (active); in test [2] (setting [7]), -6%; in test [2] (setting [8]), -12%; in test [2] (at 50.0 µM), -1.65%. The growth inhibition in test [3] (setting [7]) was -14%; in test [3] (setting [8]) it was 5%; in test [3] (at 50.0 µM), 41.8%; in test [4] (setting [7]), -12%; in test [4] (setting [8]) it was 57%; in test [4] (at 50.0 µM), 66.5%. Moreover, the growth inhibition was 2% in test [5] (setting [7]); 54% in test [5] (setting [8]); 58.9% in test [5] (at 50.0 µM); -24% in test [6] (setting [7]); 52% in test [6] (setting [8]); 63.2% in test [6] (at 50.0 µM).

Take `COC1CC(C)C(OC)C2=CC(=O)C=C(NC(=O)/C(C)=C/C=C\C(C)C(OC(N)=O)/C(C)=C\C(C)C1OC)C2=O` (stereo unspecified): the growth inhibition in test [1] (setting [7]) was 93% (active); in test [1] (setting [8]), 98% (active); in test [1] (at 50.0 µM), 91.5% (active); in test [2] (setting [7]) it was 97% (active); in test [2] (setting [8]), 99% (active); in test [2] (at 50.0 µM), 93% (active). Also, the growth inhibition in test [3] (setting [7]) is 97% (active); in test [3] (setting [8]), 99% (active); in test [3] (at 50.0 µM) it was 92.5% (active); in test [4] (setting [7]) it was 89% (active); in test [4] (setting [8]) it was 97% (active); in test [4] (at 50.0 µM) it was 91.2% (active). In addition, the growth inhibition in test [5] (setting [7]) is 97% (active); in test [5] (setting [8]), 99% (active); in test [5] (at 50.0 µM) it was 91.1% (active); in test [6] (setting [7]), 97% (active); in test [6] (setting [8]), 98% (active); in test [6] (at 50.0 µM) it was 91.4% (active).

The values are drawn from PubChem BioAssay (NCI).
